Assay [1] deals with TRPC4 beta (transient receptor potential cation channel C4), mouse. The experiment in a line: activators of mouse TRPC4 channel, confirmation, cell-based, Fluo4 calcium, HEK293 TRPC4beta/mu-opioid, duplicates, 10 µM (AID 2426;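 active = fluorescence ratio normalized to control raised more than 50% in primary screen plus both repeat runs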). As to conditions: Fluo4 calcium fluorescence, at 10 µM; hits give high values.
Assay [2] relates to transient receptor potential cation channel C4 beta (TRPC4), mouse. The experiment in a line: activators of mouse TRPC4 channel, confirmation, cell-based, second round, Fluo4, HEK293 TRPC4beta/mu-opioid, 1 µM (AID 2461;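 active = primary screen active and over 50% activation in each of two duplicate runs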). As to conditions: Fluo4 calcium fluorescence, at 1 µM; hits give high values.
Assay [3] has as its system TRPC4 (transient receptor potential cation channel C4 beta), mouse. Nature of the assay: positive allosteric modulators of mouse TRPC4, confirmation, cell-based, second round, Fluo-4, HEK293 TRPC4beta/mu-opioid, 1 µM (AID 2554;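 active = primary screen hit whose fluorescence ratio, in both repeats, exceeds the weak agonist control mean by 3 SD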). To be noted: DAMGO EC20, Fluo-4 calcium flux, at 1 µM; hits give high values. For orientation: Calcium flux is commonly read through the fluorescence of an indicator in the cells.

Assay [4] has as its system TRPC4 beta (transient receptor potential cation channel C4), mouse. Nature of the assay: positive allosteric modulators of mouse TRPC4, confirmation, cell-based, Fluo-4, HEK293 TRPC4beta/mu-opioid (AID 2555;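 active = primary screen hit whose calcium fluorescence ratio, in both repeats, exceeds the weak agonist control mean by 3 SD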). As to conditions: DAMGO EC20, Fluo-4 calcium flux, at 10 µM; hits give high values.
Assay [5] concerns the target Short transient receptor potential channel 4 (Mus musculus) (UniProt Q9QUQ5). Nature of the assay: inhibitors of mouse TRPC4 channel, confirmation, cell-based, Fluo4, HEK293 TRPC4beta/mu-opioid (AID 2636;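 active = calcium signal cut by more than 3 SD below the full-agonist control yet still positive, in both repeats and the earlier primary screen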). To be noted: DAMGO, Fluo4 calcium flux, at 10 µM; hits give high values.
Assay [6] shares this target. Nature of the assay: inhibitors of mouse TRPC4 channel, confirmation, cell-based, second round, Fluo4, HEK293 TRPC4beta/mu-opioid, 1 µM (AID 2637;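 active = calcium signal ratio cut to more than 3 SD under the fully stimulated control mean yet still positive, in both repeats and the primary screen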). As to conditions: Fluo4 calcium flux, DAMGO, at 1 µM; hits give high values.
Assay [7] shares this target. Nature of the assay: mouse TRPC4 channel activators, dose response, cell-based, HEK293 TRPC4/mu-opioid, Fluo-4 calcium (AID 434937;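 active = primary screen activator hit with a dose response curve and TRPC4 channel activation at any tested dose; inactive = no activation, no dose response, or not a primary hit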).
For assay [8] the target is unchanged. Nature of the assay: TRPC4 positive allosteric modulators, dose response, cell-based, HEK293 TRPC4/mu-opioid, Fluo-4 calcium, EC20 DAMGO (AID 434941;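 active = earlier screen potentiator hit that boosts the TRPC4 ion channel at some dose, with a dose response; inactive = no potentiation, no dose response, or not a prior hit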;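 note: calcium entry triggered by an EC20 dose of DAMGO at the co-expressed mu-opioid receptor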).
Assay [9] shares this target. Nature of the assay: mouse TRPC4 channel inhibitors, dose response, cell-based, HEK293 TRPC4/mu-opioid, Fluo-4 calcium (AID 434942).
The target in assay [10] is Short transient receptor potential channel 6 (Mus musculus) (UniProt Q61143). The experiment in a line: inhibition of mouse TRPC6 channel, confirmation, selectivity assay for TRPC4 inhibitor project, cell-based, HEK293, membrane potential dye, duplicate (AID 434948;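 active = active in primary screen and both duplicates, each dropping signal beyond three positive-control SD with fluorescence still positive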). As to conditions: HEK293 TRPC6, membrane potential dye fluorescence, at 10 µM, stimulated with maximal-effect acetylcholine; hits give high values.
Short transient receptor potential channel 6 (Mus musculus), sequence (Q61143 whole entry, looked up): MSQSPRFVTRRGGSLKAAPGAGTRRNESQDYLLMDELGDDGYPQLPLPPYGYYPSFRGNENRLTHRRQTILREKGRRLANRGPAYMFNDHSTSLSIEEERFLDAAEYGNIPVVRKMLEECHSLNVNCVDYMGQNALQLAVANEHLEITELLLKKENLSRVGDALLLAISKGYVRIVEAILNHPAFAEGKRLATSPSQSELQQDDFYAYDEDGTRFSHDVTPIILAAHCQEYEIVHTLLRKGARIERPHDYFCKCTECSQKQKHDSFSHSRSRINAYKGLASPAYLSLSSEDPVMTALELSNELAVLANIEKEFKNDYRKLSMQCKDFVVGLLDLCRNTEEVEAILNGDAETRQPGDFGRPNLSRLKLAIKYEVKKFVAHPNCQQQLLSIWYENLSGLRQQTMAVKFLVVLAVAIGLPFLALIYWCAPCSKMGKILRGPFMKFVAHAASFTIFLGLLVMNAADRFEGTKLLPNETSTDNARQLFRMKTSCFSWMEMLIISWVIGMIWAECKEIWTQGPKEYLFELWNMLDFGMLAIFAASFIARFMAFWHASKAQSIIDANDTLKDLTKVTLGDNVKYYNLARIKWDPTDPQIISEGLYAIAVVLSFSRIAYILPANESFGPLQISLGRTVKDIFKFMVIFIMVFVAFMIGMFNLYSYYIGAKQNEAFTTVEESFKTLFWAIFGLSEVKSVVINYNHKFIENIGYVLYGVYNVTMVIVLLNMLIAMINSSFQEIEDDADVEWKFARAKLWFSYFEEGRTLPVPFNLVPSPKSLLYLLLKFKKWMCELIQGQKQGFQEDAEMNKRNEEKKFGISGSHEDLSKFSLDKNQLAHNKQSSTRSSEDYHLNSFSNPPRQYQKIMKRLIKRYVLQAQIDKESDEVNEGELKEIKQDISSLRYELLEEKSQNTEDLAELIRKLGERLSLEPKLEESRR

The target is the same in assay [11]. The experiment in a line: activation of mouse TRPC6 channel, confirmation, selectivity assay for TRPC4 activator project, cell-based, HEK293, membrane potential dye, duplicate (AID 434950;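 active = membrane potential signal rise above negative control mean plus 3 SD in both duplicates, also active in the earlier TRPC4 screen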). As to conditions: HEK293 TRPC6, membrane potential fluorescence, at 10 µM; hits give high values.
The target is the same in assay [12]. Nature of the assay: TRPC6 potentiation by TRPC4 potentiator hits, confirmation, selectivity assay for TRPC4 potentiator project, HEK293 cells, membrane potential dye, duplicate (AID 434952;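 active = compound raising the membrane signal above positive-control mean plus 3 SD in both repeats, and a primary screen hit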). As to conditions: HEK293 TRPC6, membrane potential dye fluorescence, at 10 µM, maximal acetylcholine added after compound; hits give high values.
The target in assay [13] is Short transient receptor potential channel 4 (Mus musculus) (UniProt Q9QUQ5). The experiment in a line: calcium flux activators in TRPC4/5HT1a cells, counter-screen for TRPC4 activator project, cell-based, second counter screen, HEK293 TRPC4/5HT1a, Fluo-4 (AID 434977;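 active = calcium signal rise above buffer-control mean plus 5 SD in both duplicates, and also a hit in the primary screen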). To be noted: Fluo-4 calcium flux, at 10 µM; hits give high values.
Short transient receptor potential channel 4 (Mus musculus), sequence (Q9QUQ5 whole entry, looked up): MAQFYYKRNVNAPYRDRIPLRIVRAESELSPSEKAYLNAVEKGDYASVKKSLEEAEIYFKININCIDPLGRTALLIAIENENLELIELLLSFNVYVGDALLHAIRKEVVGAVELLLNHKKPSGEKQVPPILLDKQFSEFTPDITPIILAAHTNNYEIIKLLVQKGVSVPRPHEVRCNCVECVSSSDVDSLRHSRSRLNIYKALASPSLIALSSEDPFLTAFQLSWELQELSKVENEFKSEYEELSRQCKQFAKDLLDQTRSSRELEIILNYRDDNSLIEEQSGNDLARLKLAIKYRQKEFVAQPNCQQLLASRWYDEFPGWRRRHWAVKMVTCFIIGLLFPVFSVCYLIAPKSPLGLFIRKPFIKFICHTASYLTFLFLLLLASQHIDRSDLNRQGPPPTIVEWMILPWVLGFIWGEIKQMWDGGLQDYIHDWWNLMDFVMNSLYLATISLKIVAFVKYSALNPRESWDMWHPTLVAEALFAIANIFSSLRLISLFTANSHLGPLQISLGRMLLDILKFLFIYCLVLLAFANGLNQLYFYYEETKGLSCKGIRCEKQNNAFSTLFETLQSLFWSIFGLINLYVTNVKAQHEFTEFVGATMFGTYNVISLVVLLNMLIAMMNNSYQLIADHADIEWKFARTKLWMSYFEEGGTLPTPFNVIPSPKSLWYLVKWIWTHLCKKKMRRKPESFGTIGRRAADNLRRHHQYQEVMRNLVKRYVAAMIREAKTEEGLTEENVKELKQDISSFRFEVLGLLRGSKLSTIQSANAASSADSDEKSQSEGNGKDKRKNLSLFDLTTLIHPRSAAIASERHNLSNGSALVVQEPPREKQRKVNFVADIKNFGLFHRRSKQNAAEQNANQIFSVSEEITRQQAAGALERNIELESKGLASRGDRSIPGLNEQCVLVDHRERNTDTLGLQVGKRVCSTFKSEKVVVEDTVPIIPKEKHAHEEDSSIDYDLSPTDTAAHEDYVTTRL
Assay [14] can be described thus: calcium flux inhibitors in TRPC4/5HT1a cells, confirmation, counter-screen for TRPC4 inhibitor project, cell-based, second counter screen, HEK293 TRPC4/5HT1a, Fluo-4 (AID 434978;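 active = primary screen active whose calcium signal fell more than 3 SD beyond the full-serotonin control mean in both duplicate plates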;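 note: serotonin given first at submaximal then at maximal dose after compound preincubation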). As to conditions: Fluo-4 calcium flux, at 10 µM, serotonin added to trigger calcium flux; hits give high values.
Assay [15] deals with TRPC4 (mouse), co-expressed with 5HT1a in HEK293. Nature of the assay: calcium flux potentiators in TRPC4/5HT1a cells, confirmation, counter-screen for TRPC4 potentiator project, cell-based, second counter screen, HEK293 TRPC4/5HT1a, Fluo-4 (AID 434979;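 active = signal rise over 3 SD above mean of control wells given weak agonist, in both repeats and first screen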). To be noted: Fluo-4 calcium flux, at 10 µM, serotonin added at its EC20 dose; hits give high values.
Assay [16] in a line: calcium flux activation in mu-opioid HEK293 cells, confirmation, counter-screen for TRPC4 activator project, cell-based, HEK293 mu-opioid receptor line (AID 449723;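 active = hit in primary screen, with calcium signal over 5 SD above buffer well mean in both duplicates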;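 note: counter screen cells carry the mu-opioid receptor alone and lack TRPC4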). As to conditions: Fluo-4 calcium fluorescence, at 10 µM; hits give high values.
Assay [17] is described as follows: calcium flux enhancement in mu-opioid HEK293 cells, confirmation, counter-screen for TRPC4 allosteric potentiator project, cell-based, HEK293 mu-opioid receptor line (AID 449724;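 active = calcium signal rise more than 3 SD above the low-dose agonist control mean, in both duplicate plates and the primary screen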). To be noted: Fluo-4 calcium flux, at 10 µM, compound added before EC20 DAMGO stimulus; hits give high values.
For assay [18], the target named is Short transient receptor potential channel 4 (Mus musculus) (UniProt Q9QUQ5). Nature of the assay: mouse TRPC4 membrane potential modulation by TRPC6 hits, confirmation, selectivity assay for TRPC6 inhibitor project, cell-based, second specificity screen, HEK293 TRPC4/mu-opioid (AID 2776;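 active = compounds whose fluorescence signal differed from control wells by over 3 SD, either direction, in both duplicate plates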). As to conditions: HEK293 TRPC4/MOR, membrane potential dye fluorescence, at 10 µM, channel activated by saturating DAMGO dose; hits give high values.

Assay [19] deals with transient receptor potential cation channel C4 (TRPC4), mouse. Nature of the assay: mouse TRPC4 modulation by TRPC6 hits, confirmation, selectivity assay for TRPC6 inhibitor project, cell-based, HEK293 TRPC4/mu-opioid, membrane potential dye (AID 2777;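 active = rise or fall in signal beyond 3 SD of buffer-only wells in both replicate plates, either sign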;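 note: integrated kinetic ratio of fluorescence range over baseline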). As to conditions: membrane potential fluorescence, at 10 µM.
The nature of assay [20]: nonspecific membrane potential effects, parental HEK293, confirmation, counter-screen for TRPC6 inhibitor project, cell-based, second counter screen (AID 2779;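 active = membrane potential signal moving either way by over 3 SD of the maximum-effect control, in both duplicate plates, meaning non-specific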). As to conditions: parental HEK293 membrane potential dye fluorescence; at 10 µM; maximal acetylcholine challenge after compound addition. (Counterscreens check selectivity or assay interference.)
The nature of assay [21]: membrane potential modulation in parental HEK293, confirmation, counter-screen for TRPC6 inhibitor project, cell-based (AID 2780;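 active = membrane potential signal shifting up or down by more than 3 SD of buffer-only wells, on both duplicate plates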;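 note: plate controls were buffer EC0 wells for no effect and acetylcholine ECmax wells for full effect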). As to conditions: parental HEK293 membrane potential dye fluorescence; at 10 µM.
For assay [22], the target named is Short transient receptor potential channel 6 (Mus musculus) (UniProt Q61143). Nature of the assay: mouse TRPC6 channel inhibitors, confirmation, HEK293 cells, membrane potential dye, duplicate (AID 488960;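 active = fluorescence ratio falls more than 5 SD below the full-stimulation control mean, in both duplicate runs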). To be noted: ACh-evoked depolarization, at 10 µM; hits give high values.
Assay [23] has the same target. The experiment in a line: mouse TRPC6 channel activators, confirmation, HEK293 cells, membrane potential dye, duplicate (AID 488961;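 active = ratio signal rise beyond 5 SD above unstimulated control wells' mean, seen in both duplicate runs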). As to conditions: HEK293-TRPC6 membrane potential dye fluorescence, FDSS, at 10 µM; hits give high values.
Assay [24] is described as follows: nonspecific thallium flux increase in parental CHO-K1, confirmation, counter-screen for KCNQ2 potentiator project, cell-based, FluxOR thallium flux, duplicate (AID 2282;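 active = signal rise of at least 3 SD above the untreated control mean, in both duplicate wells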;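 note: counter screen of KCNQ2 potentiator hits so any rise reflects channel-independent effects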). As to conditions: parental CHO-K1 cells, FluxOR thallium flux fluorescence; at 10 µM; hits give high values; zero = vehicle mean+3SD, 100% = vehicle-minus-blank window.
For assay [25], the target named is Potassium voltage-gated channel subfamily KQT member 1 (Homo sapiens) (UniProt P51787). The experiment in a line: human KCNQ1 channel potentiation off-target, confirmation, selectivity assay for KCNQ2 potentiator project, cell-based, CHO, FluxOR thallium flux (AID 2283;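 active = fluorescence ratio rise of at least 3 SD of vehicle wells above their mean, in both replicate wells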;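 note: 0% = vehicle mean plus 3 SD and 100% = vehicle minus unstimulated blank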). As to conditions: CHO KCNQ1 stable, FluxOR thallium flux fluorescence; at 10 µM; hits give high values; beyond 3SD, as % of vehicle-control signal.
Potassium voltage-gated channel subfamily KQT member 1 (Homo sapiens), sequence (P51787 whole entry, looked up): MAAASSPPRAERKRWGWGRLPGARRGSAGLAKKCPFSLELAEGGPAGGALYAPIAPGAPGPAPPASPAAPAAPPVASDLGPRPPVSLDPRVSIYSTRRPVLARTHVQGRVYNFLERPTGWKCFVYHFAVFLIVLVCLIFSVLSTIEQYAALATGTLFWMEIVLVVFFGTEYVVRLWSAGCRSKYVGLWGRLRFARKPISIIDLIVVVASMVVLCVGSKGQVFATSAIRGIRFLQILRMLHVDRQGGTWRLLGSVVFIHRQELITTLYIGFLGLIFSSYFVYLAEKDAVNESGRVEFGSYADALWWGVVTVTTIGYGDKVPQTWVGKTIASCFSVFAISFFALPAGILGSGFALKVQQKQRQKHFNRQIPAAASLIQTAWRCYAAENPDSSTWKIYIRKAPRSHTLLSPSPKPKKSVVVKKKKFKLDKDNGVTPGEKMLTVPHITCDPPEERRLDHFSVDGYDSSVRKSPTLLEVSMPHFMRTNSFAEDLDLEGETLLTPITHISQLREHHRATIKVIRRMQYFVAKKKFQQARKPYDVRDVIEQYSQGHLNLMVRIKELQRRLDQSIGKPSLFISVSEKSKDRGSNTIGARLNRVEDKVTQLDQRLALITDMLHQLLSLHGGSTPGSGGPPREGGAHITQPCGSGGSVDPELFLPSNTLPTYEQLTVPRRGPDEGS

Assay [26] concerns the target Potassium voltage-gated channel subfamily KQT member 2 (Rattus norvegicus) (UniProt O88943). Nature of the assay: rat KCNQ2 channel potentiators, confirmation, cell-based, CHO, FluxOR thallium flux, duplicate (AID 2287;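 active = fluorescence ratio rising 3 SD or more over the vehicle control mean in both replicates, plus primary screen hit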;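 note: peak minus minimum thallium fluorescence divided by baseline after K/Tl stimulus; 0% = vehicle mean plus 3 SD and 100% = vehicle minus unstimulated blank difference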). To be noted: CHO-KCNQ2 cells, FluxOR thallium flux fluorescence; at 10 µM; hits give high values.
Assay [27] deals with Inward rectifier potassium channel 2 (Mus musculus) (UniProt P35561). Nature of the assay: PubChem AID 2345.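 Note: 0% = vehicle mean plus 3 SD and 100% = vehicle minus no-stimulus blank window.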 To be noted: HEK293 Kir2.1, FluxOR thallium flux fluorescence; at 10 µM; hits give high values.
Inward rectifier potassium channel 2 (Mus musculus), sequence (P35561 whole entry, looked up): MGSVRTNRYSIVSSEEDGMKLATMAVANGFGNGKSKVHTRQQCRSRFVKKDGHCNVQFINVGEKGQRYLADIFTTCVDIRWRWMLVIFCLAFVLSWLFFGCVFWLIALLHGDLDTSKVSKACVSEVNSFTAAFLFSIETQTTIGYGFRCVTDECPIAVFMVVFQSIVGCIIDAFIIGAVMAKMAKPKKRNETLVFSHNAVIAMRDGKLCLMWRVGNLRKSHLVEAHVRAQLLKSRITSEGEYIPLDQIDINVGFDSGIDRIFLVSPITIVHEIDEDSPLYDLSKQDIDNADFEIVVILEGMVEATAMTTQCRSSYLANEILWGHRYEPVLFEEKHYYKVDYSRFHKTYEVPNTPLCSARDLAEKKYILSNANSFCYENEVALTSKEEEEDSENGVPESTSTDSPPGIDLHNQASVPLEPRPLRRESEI
The target of assay [28] is Potassium voltage-gated channel subfamily KQT member 2 (Rattus norvegicus) (UniProt O88943). Nature of the assay: potentiators of retigabine-insensitive KCNQ2 W236L, mechanism study for KCNQ2 potentiator project, cell-based, rat KCNQ2 W236L, CHO, automated patch clamp (AID 2558;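 active = current increase at least 3 SD of the untreated controls above them in both duplicate recordings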). To be noted: at 25 µM; outcome: automated patch clamp current. (In general: The patch-clamp technique gives a direct electrical read-out from membranes.)

A number with no mark means an inactive call. For some of these results: Results with a measured potency or affinity are listed apart. The list shows a part of the results. The source made the active and inactive calls.

This is an account of results in PubChem BioAssay.

Usually inhibition stands for the share of the control response that was lost under treatment.

With `NC(=O)NCCN1CCN(c2ncc(C(F)(F)F)cc2Cl)CC1`, the result in assay [1], in assay [2], in [5], in [6], in [7] and in assay [8] was inactive. Besides, the result in assay [9], in assay [10], in assay [11], in assay [12], in assay [13] and in [14] was inactive. For the same compound, the outcome in assay [16] and in assay [17] was inactive. Also, the potentiation in [3] is 8% (active); in assay [4], 11% (active); in assay [15], 22% (active).
With `O=C(CSc1nnc(-c2ccccc2)o1)c1ccc2c(c1)OCCO2`, the result in [1], in assay [2], in assay [3], in [4], in assay [5] and in assay [6] was inactive. The result in assay [7], in assay [8], in assay [9], in [10], in [11] and in assay [12] was inactive. The outcome in assay [13], in assay [14], in assay [15], in assay [16] and in assay [17] was inactive.
For the compound `CSc1nnc(Cc2sc(-c3ccccc3)nc2-c2ccccc2)o1`, the result in [1], in assay [2], in [3], in assay [4], in assay [5] and in [6] was inactive. The result in assay [7], in assay [8], in [9], in assay [10], in assay [11] and in [12] was inactive. In addition, the result in assay [13], in assay [14], in assay [16] and in assay [17] was inactive. In assay [15], the potentiation is 23.3% (active).
As to `CCCCOc1ccc(CSC(=N)N)cc1[N+](=O)[O-]`, the result in assay [1], in [2], in assay [3], in assay [4], in assay [5] and in assay [6] was inactive. The compound was called inactive in [19], in [20], in assay [7], in [8], in assay [9] and in assay [10]. In addition, the compound was called inactive in assay [11], in [12], in assay [13], in assay [14], in assay [16] and in [17]. The compound was classed as inactive in assay [22] and in [23]. Further, the inhibition in assay [18] is 77.5% (active). The membrane potential signal change in [21] was -186% (active). In [15], the potentiation was 22.3% (active).
Turning to `Cc1ccc(CS(=O)(=O)c2ncc(Cl)c(C(=O)Nc3nnc(C)s3)n2)cc1`, in assay [24], the activity increase over 3SD of controls was 30.6% (active). In addition, the activation over 3SD threshold in assay [25] was 79.7% (active). Moreover, in assay [26], the potentiation, less the hit threshold is -85.4%. The activity over 3SD threshold in assay [27] was -51.4%. In assay [28], the current increase over 3SD of negative controls (%), hits give high values was 48.4% (active).
